This excerpt belongs to a sample that is enriched for the strongest signals.
How the values were obtained:
Assay in all cases: glycan array binding signal (z-score within array); higher = stronger binding
Conditions in all cases: glycan notation: IUPAC condensed, linker removed
[1] = molecular target: GlcNAc(b1-3)Gal(b1-4)GlcNAc(b1-2)[GlcNAc(b1-3)Gal(b1-4)GlcNAc(b1-6)]Man(a1-6)[GlcNAc(b1-3)Gal(b1-4)GlcNAc(b1-2)Man(a1-3)]Man(b1-4)GlcNAc(b1-4)GlcNAc
Procedure, shortened: (§1)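 Columns mapping to the same glycan were averaged after glycan names were converted to IUPAC-condensed notation. The data come from 3228 arrays in the Consortium for Functional Glycomics database, limited to those with an available protein sequence. Binding is reported as a within-array Z-score averaged across arrays of one protein sequence and across linkers.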

[2] = molecular target: GlcNAc(b1-3)Gal(b1-4)GlcNAc(b1-3)Gal(b1-4)GlcNAc(b1-3)Gal(b1-4)GlcNAc(b1-2)[GlcNAc(b1-3)Gal(b1-4)GlcNAc(b1-3)Gal(b1-4)GlcNAc(b1-3)Gal(b1-4)GlcNAc(b1-6)]Man(a1-6)[GlcNAc(b1-3)Gal(b1-4)GlcNAc(b1-3)Gal(b1-4)GlcNAc(b1-3)Gal(b1-4)GlcNAc(b1-2)Man(a1-3)]Man(b1-4)GlcNAc(b1-4)[Fuc(a1-6)]GlcNAc
Procedure, shortened: as §1

[3] = molecular target: GlcNAc(b1-3)Gal(b1-4)GlcNAc(b1-3)Gal(b1-4)GlcNAc(b1-3)Gal(b1-4)GlcNAc(b1-3)Gal(b1-4)GlcNAc(b1-2)Man(a1-3)[GlcNAc(b1-3)Gal(b1-4)GlcNAc(b1-3)Gal(b1-4)GlcNAc(b1-3)Gal(b1-4)GlcNAc(b1-3)Gal(b1-4)GlcNAc(b1-2)Man(a1-6)]Man(b1-4)GlcNAc(b1-4)GlcNAc
Procedure, shortened: as §1

[4] = molecular target: GlcNAc(b1-3)Gal(b1-4)GlcNAc(b1-6)[Gal(b1-3)]GalNAc
Procedure, shortened: as §1

[5] = molecular target: GlcNAc(b1-3)Gal(b1-4)GlcNAc(b1-6)[GlcNAc(b1-3)Gal(b1-3)]GalNAc
Procedure, shortened: as §1

[6] = molecular target: GlcNAc(b1-3)[GlcNAc(b1-6)]Gal(b1-4)GlcNAc
Procedure, shortened: as §1

[7] = molecular target: Kdn(a2-3)Gal(b1-3)GlcNAc
Procedure, shortened: as §1

[8] = molecular target: Man(a1-2)Man(a1-2)Man(a1-3)Man
Procedure, shortened: as §1

[9] = molecular target: Man(a1-2)Man(a1-3)Man
Procedure, shortened: as §1

[10] = molecular target: Man(a1-3)[Man(a1-6)]Man(b1-4)GlcNAc(b1-4)GlcNAc
Procedure, shortened: as §1

[11] = molecular target: Man(a1-6)Man
Procedure, shortened: as §1

[12] = molecular target: Neu5Ac(a2-3)Gal(b1-4)GlcNAc(b1-2)Man(a1-3)[Neu5Ac(a2-6)Gal(b1-4)GlcNAc(b1-2)Man(a1-6)]Man(b1-4)GlcNAc(b1-4)GlcNAc
Procedure, shortened: as §1

[13] = molecular target: Neu5Ac(a2-3)Gal(b1-4)GlcNAc(b1-2)[Neu5Ac(a2-3)Gal(b1-4)GlcNAc(b1-6)]Man(a1-6)[Neu5Ac(a2-3)Gal(b1-4)GlcNAc(b1-2)Man(a1-3)][GlcNAc(b1-4)]Man(b1-4)GlcNAc(b1-4)GlcNAc
Procedure, shortened: as §1

[14] = molecular target: Neu5Ac(a2-3)Gal(b1-4)GlcNAc(b1-3)Gal(b1-4)GlcNAc(b1-3)Gal(b1-4)GlcNAc(b1-2)Man(a1-3)[Neu5Ac(a2-3)Gal(b1-4)GlcNAc(b1-3)Gal(b1-4)GlcNAc(b1-3)Gal(b1-4)GlcNAc(b1-2)Man(a1-6)]GalNAc
Procedure, shortened: as §1

[15] = molecular target: Neu5Ac(a2-3)Gal(b1-4)GlcNAc(b1-3)Gal(b1-4)GlcNAc(b1-6)[Gal(b1-3)]GalNAc
Procedure, shortened: as §1

[16] = molecular target: Neu5Ac(a2-3)Gal(b1-4)[Fuc(a1-3)]GlcNAc(b1-3)Gal
Procedure, shortened: as §1

[17] = molecular target: Neu5Ac(a2-3)Gal(b1-4)[Fuc(a1-3)]GlcNAc(b1-3)GalNAc
Procedure, shortened: as §1

[18] = molecular target: Neu5Ac(a2-6)Gal(b1-3)GlcNAc(b1-3)[Gal(b1-4)GlcNAc(b1-6)]Gal(b1-4)Glc
Procedure, shortened: as §1

[19] = molecular target: Neu5Ac(a2-6)Gal(b1-4)Glc
Procedure, shortened: as §1

[20] = molecular target: Neu5Ac(a2-6)Gal(b1-4)GlcNAc(b1-2)Man(a1-3)[Neu5Ac(a2-6)Gal(b1-4)GlcNAc(b1-2)Man(a1-6)]Man(b1-4)GlcNAc(b1-4)GlcNAc
Procedure, shortened: as §1

[21] = molecular target: Neu5Ac(a2-6)Gal(b1-4)GlcNAc(b1-3)Gal(b1-4)GlcNAc(b1-3)Gal(b1-4)GlcNAc(b1-2)Man(a1-3)[Neu5Ac(a2-6)Gal(b1-4)GlcNAc(b1-3)Gal(b1-4)GlcNAc(b1-3)Gal(b1-4)GlcNAc(b1-2)Man(a1-6)]GalNAc
Procedure, shortened: as §1

[22] = molecular target: Neu5Ac(a2-6)GalNAc
Procedure, shortened: as §1

[23] = molecular target: Neu5Ac(a2-6)GalNAc(b1-4)GlcNAc
Procedure, shortened: as §1

[24] = molecular target: Neu5Ac(a2-8)Neu5Gc(a2-3)Gal(b1-4)GlcNAc
Procedure, shortened: as §1

[25] = molecular target: Neu5Ac9Ac(a2-6)Gal(b1-4)GlcNAc
Procedure, shortened: as §1

B1: PX14343G-pdi-535-24-535 (Parabacteroides distasonis) (protein)
chain: LDTVPKDQLAPSTTWQTEADAKGFIVGCYKDLLDGNTLLYLDCGSDIGYNNFPWEGFRPWGDGSLSSSNPGQILYDYKSIRKANTFLENVDKVTFSSDAVKANYVAQAKAIRAYKYFLMNWWYGGVPIISSYSSADEAKVERNTEQEVRDYIAKDLDEALAGIAEAPEARGYIAKGAVLAIKMREALYYGDWQKAKDAAKAIIDLKQYELDPDYTNLFKVSGVDSKEIILADQNIETLDGLGTIGQMYNNVDQGWSSIVPTQNLVDMYEMSDGLTKEESKTYDAKHPFANRDPRMAMTILYPGRDWRGDVLNTLDEKLQDGTVNKNFPTYTDNASKSALTWAKYLDPMDQYGDVWSSGACPIVFRYAEVLLTYAEAANELSGPSDEIYGYLNQIRQRVGMGEVDKAKYGTKDKLRELIRRERTVELAGEGLRRADIVRWQEDGKMLAEKVMNGDLLRVTGTINYGESEPTKRAEITGTAVIETRQFSSRNRYLPIPQTSMDKNPNLKQNPGY
**Q.** Which results are given for B1?
**A.** glycan array binding signal (z-score) [1]: 2.37; glycan array binding signal (z-score) [2]: 0.865; glycan array binding signal (z-score) [3]: 0.208; glycan array binding signal (z-score) [4]: -1.23; glycan array binding signal (z-score) [5]: 0.869; glycan array binding signal (z-score) [6]: 1; glycan array binding signal (z-score) [7]: 0.143; glycan array binding signal (z-score) [8]: 0.086; glycan array binding signal (z-score) [9]: -0.387; glycan array binding signal (z-score) [10]: -0.762; glycan array binding signal (z-score) [11]: 2.08; glycan array binding signal (z-score) [12]: -0.159; glycan array binding signal (z-score) [13]: -0.038; glycan array binding signal (z-score) [14]: 2; glycan array binding signal (z-score) [15]: 1.55; glycan array binding signal (z-score) [16]: -0.539; glycan array binding signal (z-score) [17]: 0.588; glycan array binding signal (z-score) [18]: -0.502; glycan array binding signal (z-score) [19]: -0.218; glycan array binding signal (z-score) [20]: -0.872; glycan array binding signal (z-score) [21]: 1.49; glycan array binding signal (z-score) [22]: -0.874; glycan array binding signal (z-score) [23]: -0.103; glycan array binding signal (z-score) [24]: 16.3; glycan array binding signal (z-score) [25]: 0.187
